The source of these data is PubChem BioAssay AID651791 (National Center for Advancing Translational Sciences (NCATS), 2012).

Each structure is given as a SMILES string. Records with an inconclusive call do not appear. Activity calls are given as the source filed them. Calls follow the shape of the dose curve; as a rule, active = well fitted inhibition curve with a large enough effect; inconclusive = small, poorly fitted or top-dose-only effect; inactive = no such curve, though single readings can be large or run the other way.
Potency is read from the fitted curve at half-maximal effect.

The nature of the test: InCell qHTS Assay for Inhibitors of the mTORC1 Signaling Pathway in MEF (Tsc2-/-, p53-/-) Cells: Hit Validation.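 Also: phospho-S6 Ser235/236 signal normalized to propidium iodide cell count per well; nearly all actives have a fitted effect of over 75% in size.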 Conditions: phospho-rpS6 immunofluorescence, 24 h; activity change, negative = inhibition: at 38.3 µM (top of the series).
As to `COc1ccc(C2CC(=O)c3c([nH]c(C(=O)OC4CCCCCC4)c3C)C2)cc1OC` (configuration not stated), the activity change, negative = inhibition was -100%.
`CCOC(=O)c1c(NC(=O)COc2ccc(OC)cc2)sc(C(=O)N(CC)CC)c1C`: the activity change, negative = inhibition is -100%.
Still for that read-out and setting: in the case of `Cc1cc(NC(=O)c2ccco2)cc(-c2nc3cc(Cl)ccc3o2)c1O` it was -4.63%; in that of `CCCOC(=O)c1c(C)oc2c1cc(NS(=O)(=O)c1ccc(OCC)cc1)c1ccccc12`, -15.2%.
Take `O=S(=O)(NCC(c1ccco1)N1CCN(c2ccc(F)cc2)CC1)c1ccccc1` (configuration not stated): the activity change, negative = inhibition is -100%.
In the case of `CCCN1C(=O)C(Cc2nc3ccccc3c(=O)n2CC)c2cc(Br)ccc21` (configuration not stated), the activity change, negative = inhibition is -100%.
Turning to `Cc1ccc(O)c(C(CC(=O)NCC2(c3ccccc3)CCCC2)c2ccccc2)c1` (configuration not stated), the activity change, negative = inhibition was -100%.
Regarding `CCSc1oc(-c2ccc(F)cc2)nc1S(=O)(=O)c1ccc(C)cc1`, the activity change, negative = inhibition is -100%.
As for `CCCCN1C(=O)C(O)(c2c(C)[nH]c3ccccc23)c2cc(Br)ccc21` (configuration not stated), the activity change, negative = inhibition was -21.8%.
On to `CC(C)S(=O)(=O)c1oc(-c2ccc(F)cc2)nc1S(=O)(=O)c1ccc(F)cc1`, for which the Potency was 927 nM (active).
Consider `CCc1ccccc1NC(=O)CSCc1cnn(-c2ccccc2)c1-n1cccc1`, for which the activity change, negative = inhibition was -100%.
For `Cc1ccc(C)c(N2CCN(CCCNC(=O)c3nnc(Cc4ccc(F)cc4Cl)o3)CC2)c1`, the activity change, negative = inhibition came out at 1.72%.
Regarding `CC(C)N(C(=O)CSc1nc2ccc(Cl)cc2[nH]1)c1ccccc1`, the activity change, negative = inhibition is -100%.
For `CCS(=O)(=O)c1ncc(Cl)c(C(=O)Nc2ccc(S(=O)(=O)N(C)c3ccccc3)cc2)n1`, the Potency was 1850 nM (active).
On to `COc1ccc(Cn2c(C(=O)O)c(CNCc3ccccc3F)c3ccc(OC)cc32)cc1`, for which the activity change, negative = inhibition was -100%.
For the molecule `Cn1nnnc1SCCCNCc1ccccc1OCc1ccc(Cl)cc1`, the activity change, negative = inhibition was -12.8%.
`CCCc1oc2ccc(NS(=O)(=O)c3ccc(OCC)cc3)cc2c1C(=O)OCC`: the activity change, negative = inhibition was -100%.
With `Cc1oc(-c2ccccc2F)nc1Cn1c(SCc2cccc(Cl)c2)nc2ccncc21`, the activity change, negative = inhibition is -100%.
Regarding `CCC1=Nc2cc(C(=O)NC3CCCC3)ccc2Sc2ccc(Cl)cc21`, the activity change, negative = inhibition is -100%.
On to `COc1cc2c(cc1OC)n(CC(=O)c1ccc(F)cc1)c(=O)n1nc(CCn3nc(C)cc3C)nc21`, for which the activity change, negative = inhibition is -100%.
In the case of `CN1CCN(C(CNC(=O)C(=O)Nc2cccc(Cl)c2)c2ccc3c(c2)OCO3)CC1` (configuration not stated), the activity change, negative = inhibition was -100%.
For `Cc1cccc(Nc2nnc(-c3ccc(C)c(S(=O)(=O)N4CCN(C)CC4)c3)c3ccccc23)c1`, the activity change, negative = inhibition was -100%.
Regarding `Cc1cccc(C(=O)Nc2c3c(nn2-c2ccc(Cl)cc2)CS(=O)(=O)C3)c1`, the activity change, negative = inhibition is -100%.
With `COc1ccc(-c2nnc(SCC(=O)NCc3ccccc3)nc2-c2ccc(OC)c(OC)c2)cc1OC`, the activity change, negative = inhibition is -100%.
Regarding `CCOc1cc(CNCCSc2nnnn2C)cc(Cl)c1OCc1ccc(Cl)cc1`, the activity change, negative = inhibition is -100%.
With `CCc1ccc(CNc2ncc(-c3cccc(OC)c3)n2C)cc1`, the activity change, negative = inhibition was -100%.
Regarding `COC(=O)c1c(C)oc2ccc(N(C(=O)c3ccncc3)S(=O)(=O)c3ccc(OC)cc3)cc12`, the activity change, negative = inhibition is -25.4%.
As to `CCc1cnc2c(c1SCC(=O)NCc1ccc(F)cc1)c(=O)n(C)c(=O)n2C`, the activity change, negative = inhibition was -100%.
`CCOc1ccccc1NC(=O)Cn1c(=O)n(CCC(=O)NCc2ccc3c(c2)OCO3)c(=O)c2ccccc21`: the activity change, negative = inhibition was -100%.
`COc1ccc(-c2ccc(CCC(=O)O)n2-c2ccccc2O)cc1`: the activity change, negative = inhibition is -7.96%.
As to `CCCCS(=O)(=O)c1nc(-c2ccc(Br)cc2)cc(-c2ccccc2)c1C#N`, the Potency was 16500 nM (active).
As for `Cc1c(C(=O)OC2CCC(C)CC2)[nH]c2c1C(=O)CC(c1ccccc1Cl)C2` (configuration not stated), the activity change, negative = inhibition was -100%.
Still for that read-out and setting: in the case of `CCN(CC)CCNC(=O)c1ccc(Cn2c(=O)c3cccn3c3cccnc32)cc1` it was -100%.
`CCOC(=O)c1ccc2ncc(C(=O)OCC)c(NCCc3ccc(OC)c(OC)c3)c2c1`: the activity change, negative = inhibition was -100%.
For the molecule `O=C(/C=C/c1ccco1)Nc1ccc(Cl)c(-c2nc3cc(Cl)ccc3o2)c1`, the activity change, negative = inhibition is -100%.
As for `COc1cccc(C2CC(=O)Nc3cc4c(cc32)OCCO4)c1OC` (configuration not stated), the activity change, negative = inhibition was -100%.
Take `CCC1=Nc2cc(C(=O)NC3CCCC3)ccc2Sc2ccc(Br)cc21`: the activity change, negative = inhibition was -100%.
